# PubChem BioAssay (NCI)
# The panel holds about 83,000 compounds, 20% with a hit somewhere; the sample as a whole holds those more often.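 Interpretation: 100, growth as untreated; towards 0, rising growth inhibition; 0, no net growth; 0 to -100, cell death. Compounds scoring below 10 were considered active.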 Activity calls are given as the source filed them.
# Test system: U251 CNS
# Assay: NCI-60 one-dose screen, 48 h (100 = growth as untreated, 0 = no growth, -100 = all killed)
# Details: 10 µM unless noted
# Procedure: Growth inhibition of the U251 human tumor cell line is measured as a screen for anti-cancer activity. Cells are grown in 96 well plates and exposed to the test compound for 48 hours. Compounds are tested at a single concentration, which is 10^-5 M for most compounds. The reported endpoint is percent growth (GI% or GIPRCNT), where numbers from 0 - 100% represent growth inhibition, and numbers from -100% - 0 represent cell death. For example, a value of 40 represents 60% growth inhibition. A value of 0 means no net growth occurred over the course of the experiment. A value of -40 indicates 40% of cells at the beginning of the experiment died by the end of the experiment. A value of -100 means all cells are dead at the end of the experiment.
# NCI-60 Human Tumor Cell Lines Screen was performed using the standard one-dose NCI protocol, which is described in more detail at https://dtp.cancer.gov/discovery_development/nci-60/default.htm.
# Compounds with GIPRCNT values below 10 were considered active. Activity score was based on GIPRCNT using the following formula: […]
# Score is 0 for GIPRCNT values of 100 or above, 50 for GIPRCNT values of 0, and 100 for GIPRCNT values of -100.
row,Structure (SMILES),growth
1,C=C1C[C@H](O)[C@H](Br)C(C)(C)[C@@]12CCC(C)=C(Cl)C2,20.4% (inactive)
2,CCOc1cc2ncc(C#N)c(Nc3ccc(F)c(Cl)c3)c2cc1NC(=O)/C=C/CN(C)C,-70.9% (active)
3,COc1ccc(-c2ccc3ncc4c(c3c2)n(-c2ccc(N3CCNCC3)c(C(F)(F)F)c2)c(=O)n4C)cn1,-85.5% (active)
4,COc1c(OCCCN2CCOCC2)ccc2c3n(c(=NC(=O)c4cnc(N)nc4)nc12)CCN3,10.1% (inactive)
5,O=C1C=CC2(NN=C(c3ccccc3)N2c2cccc(Cl)c2)C(Cl)=C1 (stereo not given),84.6% (inactive)
6,CC(=O)O[C@]1(C)C[C@H](O)[C@]2(O)C=CO[C@H](O[C@@H]3O[C@H](CO)[C@@H](O)[C@H](O)[C@H]3O)[C@@H]21,99.8% (inactive)
7,CC(N)C(Cc1ccc(Cl)cc1)c1ccc(Cl)cc1 (stereo not given),5.91% (active)
8,Cc1nc2ccc(-n3ncc(C(=O)c4cc5ccccc5[nH]4)c3N)cc2[nH]1,24.4% (inactive)
9,Cn1ccnc1C(=O)/C=C/c1ccc(CC(=O)Nc2ccc(C(F)(F)F)cc2)cc1,-20% (active)
10,Cn1cc(-c2cnn3c(N)c(Br)c([C@@H]4CCCNC4)nc23)cn1,61% (inactive)
11,COC(=O)[C@]12CC[C@@H](C)[C@H](C)[C@@H]1C1=CC[C@@H]3[C@@]4(C)C(C=O)=C[C@@](C)(COS(C)(=O)=O)C4=CC[C@@]3(C)[C@]1(C)CC2,-93.6% (active)
12,Oc1ccc(/C=N/Nc2nnc(N/N=C/c3ccc(O)cc3O)c3ccccc23)c(O)c1,-25% (active)
13,CC(=O)NCC(=O)N1[C@@H]2CC[C@H]1c1ccc(Nc3ncc(C(F)(F)F)c(NC4CCC4)n3)cc12,56.2% [2.5 µM] (inactive)
14,N#CC1(C#N)C(c2cccs2)NC(c2cccs2)C1(C#N)C#N (stereo not given),104% (inactive)
15,Nc1nc(N)c2nc(-c3cccc(O)c3)c(-c3cccc(O)c3)nc2n1,71.6% (inactive)
16,CCc1nc2cc(F)c(/C=C/C(=O)NO)cc2c(=O)n1CCc1ccccc1,7.95% (active)
17,CCOC(=O)C1=C(C)N=C2Sc3cc(OC(F)(F)F)ccc3N2[C@H]1c1ccccn1,23.1% (inactive)
18,Cn1ncc(Cl)c1-c1cc(C(=O)N[C@H](CN)Cc2cccc(F)c2)sc1Cl,-45.2% (active)
19,C[C@@H](Oc1cc(-n2cnc3ccc(CN4CCN(C)CC4)cc32)sc1C(N)=O)c1ccccc1C(F)(F)F,29.1% (inactive)
20,O=C(CNc1nnc(-c2ccc(Cl)cc2)o1)Nc1ccc(-c2nc3ccccc3s2)cc1,81.6% (inactive)

row,Structure (SMILES),growth
1,Cc1nn(-c2nc3ccccc3[nH]2)c2c1C(c1ccc(O)cc1)CC(=O)N2 (stereo not given),76.4% (inactive)
2,C/C(=N\NC(=O)Cn1c(-c2ccc(S(C)(=O)=O)cc2)nc2ccccc21)c1ccc(Cl)cc1,89.7% (inactive)
3,O=S1(=O)OC(c2cc(Cl)c(O)c(Br)c2)(c2cc(Cl)c(O)c(Br)c2)c2ccccc21,101% (inactive)
4,O=[N+]([O-])c1cc(Br)cc2c1[nH]c1ccc(Br)cc12,58.4% (inactive)
5,Cc1cc(C(=O)Nc2cc(Oc3ccc4nc(NC(=O)C5CC5)cn4n3)ccc2C)n(C)n1,13.3% (inactive)
6,Cn1ccnc1C(=O)/C=C/c1ccc(CC(=O)Nc2ccc(S(F)(F)(F)(F)F)cc2)cc1,-93.3% (active)
7,O=C(Cc1ccccc1)Nc1nnc(NC2CCN(c3nnc(NC(=O)Cc4ccccc4)s3)CC2)s1,90.8% (inactive)
8,CN1CCN(c2nc(NCCNc3ccnc4cc(Cl)ccc34)c3ccccc3n2)CC1,9.01% (active)
9,C[C@@H]1COCCN1c1cc(C2([S@](C)(=N)=O)CC2)nc(-c2ccnc3[nH]ccc23)n1,32.2% (inactive)
10,CNC(=O)c1cccc2cc(Oc3ccnc4cc(OCC5(N)CC5)c(OC)cc34)ccc12,66.4% (inactive)
11,O=S1(=O)OC(c2ccc(O)c(Cl)c2)(c2ccc(O)c(Cl)c2)c2ccccc21,111% (inactive)
12,CCc1nc2cc(/C=C/C(=O)NO)ccc2c(=O)n1CCc1ccc(OC)cc1,16.5% (inactive)
13,O=C(O)C1(Cc2cccc(Nc3nccs3)n2)CCC(Oc2cccc(Cl)c2F)CC1 (stereo not given),60.8% (inactive)
14,CCN(CC)Cc1cc(Nc2cc(C(F)(F)F)c(C#N)c3nc4ccccc4n23)ccc1O,8.94% (active)
15,CNC(=O)c1nn(C)c2c1C(C)(C)Cc1cnc(Nc3ccc(N4CCN(C)CC4)cc3)nc1-2,8.54% (active)
16,COc1cccc2cc(-c3nc(C4CCC(C(=O)O)CC4)n4ncnc(N)c34)[nH]c12 (stereo not given),9.1% (active)
17,O=C(c1ccc(/C=C/c2n[nH]c3ccccc23)cc1)N1CCNCC1,58.9% (inactive)
18,O=c1[nH]c([C@@H]2CCCN2)nc2c1oc1ccc(Cl)cc12,42.6% (inactive)
19,O=C1C=CC2(NN=C(c3ccccc3)N2c2ccc(Cl)cc2)c2cccc(O)c21 (stereo not given),18.1% (inactive)
20,O=C(Nc1ccc(N=Nc2ccccc2)cc1)c1cccc2ccccc12,63.6% (inactive)
